LmPK inh: LmPK (Leishmania mexicana) enzyme inhibition. 290,000 tested, 0.37% active. purified LmPK, Kinase-Glo ATP luminescence, 1 h. Potency, µM (titrated, usually from 57.5 µM), for the others: at the top dose activity change, negative = inhibition, hits mostly inhibitors. Q27686; further: potency means the concentration at half of the fitted maximal effect; on the % scale 0 is the no-effect control and ±100 the full control effect
Target sequence (Q27686 whole entry, looked up): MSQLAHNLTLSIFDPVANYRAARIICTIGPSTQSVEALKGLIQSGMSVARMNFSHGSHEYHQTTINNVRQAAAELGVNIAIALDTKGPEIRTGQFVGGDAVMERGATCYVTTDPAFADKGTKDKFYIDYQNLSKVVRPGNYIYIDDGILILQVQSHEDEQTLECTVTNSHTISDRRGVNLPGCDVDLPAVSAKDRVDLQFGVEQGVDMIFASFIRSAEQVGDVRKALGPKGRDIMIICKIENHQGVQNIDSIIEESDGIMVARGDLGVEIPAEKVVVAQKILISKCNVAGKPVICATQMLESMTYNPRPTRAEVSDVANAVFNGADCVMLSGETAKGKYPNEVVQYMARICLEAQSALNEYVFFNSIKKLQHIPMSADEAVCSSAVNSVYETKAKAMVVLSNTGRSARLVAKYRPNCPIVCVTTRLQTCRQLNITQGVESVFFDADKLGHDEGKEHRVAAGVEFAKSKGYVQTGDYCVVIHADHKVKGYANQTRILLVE
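Screened at intermediate enzyme activity to detect both inhibitors and activators: LmPK at 0.1 nM, with a 0.5 nM enzyme column as activation reference. PEP 0.5 mM, ADP 0.1 mM; ATP detected by luminescence after 1 h.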
Pf growth 96h: P. falciparum growth inhibition at 96 hour, primary screen for plastid delayed-death inhibitors | P. falciparum luciferase reporter growth, 96 h | Potency, µM (doses to about 28.7 µM), for the others: top-dose activity change, negative = inhibition, hits mostly inhibitors | 320,000 tested, 6.9% active; further: potency means the concentration at half of the fitted maximal effect; on the % scale 0 is the no-effect control and ±100 the full control effect
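Readout is luminescence from an integrated firefly luciferase in P. falciparum. Red cells, 2% hematocrit and 0.05% parasitemia final, were cultured with compound through two parasite generations (96 hours) at 37 C, 5% CO2.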
Shiga toxin inh: blocks Shiga toxin action in Vero cells | Vero cells, Shiga toxin protein synthesis inhibition reporter | inhibition, % at 38.7 µM | 290,000 tested, 9.2% active | AID 2315; in the data active means inhibition mostly above about 28%, no sharp cut-off; inactive means mostly below about 43%; further: 0% is about no effect
CHX counter: counter-screen hit for Shiga toxin inhibitors, cycloheximide; cell reporter, cycloheximide protein synthesis inhibition counterscreen; 300,000 tested, 12% active; max response, %; in the data active means max response mostly above about 13%, no sharp cut-off; inactive means mostly below about 14%; further: read at 38.3 µM for the half of the compounds with a filed dose; 0% is about no effect
Pf growth 48h: P. falciparum growth inhibition at 48 hours (one generation); P. falciparum luciferase growth in erythrocytes, 48 h; 310,000 tested, 5.9% active; Potency, µM (series often up to 28.7 µM), for inactives: top-dose activity change, negative = inhibition, actives largely listed as inhibitors; further: potency means the concentration at half of the fitted maximal effect; on the % scale 0 is the no-effect control and ±100 the full control effect
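First compound was added to culture medium, then infected red cells at 0.1% parasitemia and 2% hematocrit (final). After incubation at 37 C under 5% CO2, luciferase detection reagent was dispensed and light output recorded.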
Starred values were filed as active, the others as inactive; i = inactive; ? = inconclusive; . = no result given; [ ] = another dose, or the depositor's remark. Rows were chosen to be rich in hits. Some 22% of all compounds tested hit in one or more screens of this group. Unless noted, the call rests on the fitted dose curve; in most records, active means well fitted inhibition curve with a large enough effect; inconclusive means small, poorly fitted or top-dose-only effect, or another doubt; inactive means no such curve, though single readings can be large or run the other way.

SMILES | LmPK inh | Pf growth 96h | Shiga toxin inh | CHX counter | Pf growth 48h
COc1cccc(CCN2CCC(CNS(=O)(=O)c3cc(-c4cc(C)no4)ccc3OC)CC2)c1 | 2.6% | 10.4µM* | -0.8 | 1.7 | 4.15µM*
CCOc1ccc(CCNC(=O)C2=C(C)C(=O)OC23CCC(C)CC3)cc1 (configuration not stated) | 1.1% | 10.4µM* | -8.4 | -1.8 | -3.5%
O=C(N/N=C1/CCCc2ccccc21)C(c1ccccc1)c1ccccc1 | 5.0% | ? | 61.4* | 1.0 | ?
CC(=O)c1c(C)[nH]c(C(=O)OCCOc2ccccc2)c1C | -3.1% | 373.7% | 46.6* | 22.6 | 465.8%
O=C(NNC(=O)C1CCCC1)c1cc([N+](=O)[O-])cc([N+](=O)[O-])c1 | . | -14.3% | . | . | 1.6%
COc1ccc(Cc2nnc(N/N=C/c3ccc(O)cc3)[nH]c2=O)cc1OC | -1.0% | 13.1µM* | -10.0 | -6.8 | 9.28µM*
CCCOC(=O)c1ccc(NC(=O)C2C3C=CC(O3)C2C(=O)O)cc1 (configuration not stated) | 1.4% | -0.5% | 50.3 | 31.9* | 53.8%
CC(C)(C)c1ccc(C(=O)NCC(=O)OCC(=O)N2CCCC2)cc1 | . | 44.9% | . | . | 1.1%
CC[C@@H](C)C(C(=O)N1CCN(C(=O)OC(C)(C)C)CC1)n1cc(-c2cn([C@@H](C)C(=O)N3CCN(C(=O)OC(C)(C)C)CC3)nn2)nn1 (some centres not stated) | 0.8% | ? | -5.9 | -3.2 | ?
Nn1c(Cc2ccccc2)n[nH]c1=S | 2.1% | 25.3% | 50.2 | 18.0* | 2.9%
CCCCOc1ccc(-c2nnn(C(C)C(=O)OCC)n2)cc1 (configuration not stated) | -0.1% | . | 32.6 | 8.4 | 50.7%
COc1ccc2[nH]c(C)c(CCNCc3cn(C)c4ccccc34)c2c1 | . | 5.22µM* | . | . | 8.28µM*
Cc1cccc(-n2nc3c(c2NC(=O)c2ccc(S(=O)(=O)N4CCOCC4)cc2)CSC3)c1C | 6.9% | 2.0% | 2.8 | -1.6 | 11.7µM*
O=C(CCc1nc(-c2ccccn2)no1)NCc1ccc2c(c1)OCO2 | -3.9% | 12.5% | 25.8 | -0.3 | 6.2%
CCSc1nnc(NC(=O)c2cccnc2Cl)s1 | -2.6% | 65.1% | 54.2* | 27.7* | 68.8%
CCOC(=O)Nc1nc(-c2ccc(F)cc2F)cs1 | 0.7% | ? | 12.0* | 54.5* | 105.5%
CN(Cc1ccc(F)cc1)C(=O)c1cccc(OCc2ccccc2)c1 | 2.0% | -20.0% | 18.4 | 0.9 | 0.0%
COc1cc(OC)c(NC(=O)CCNS(=O)(=O)c2ccc3c(c2)CC(C)N3C(C)=O)cc1Cl (configuration not stated) | -1.4% | 321.7% | -9.4 | -2.0 | -26.8%
O=[N+]([O-])c1cc([N+](=O)[O-])c2nonc2c1Nc1ccccc1O | 6.6% | 2.33µM* | 72.6* | 15.9* | ?
COc1ccc(-n2cc(C(=O)c3ccccc3O)cn2)cc1 | -21.2% | i | 39.9 | 17.7 | 480.8%
COC(=O)c1nc(N)sc1-c1ccccc1 | 3.9% | 9.28µM* | 14.5 | -1.2 | 13.6%
Cn1cccc1C(=O)/C(C#N)=C/c1ccc(F)cc1 | -4.8% | 1.5% | 32.6 | 18.6* | .
CCOC(=O)c1cc2c(OC)ccc(OC)c2n1CC(=O)c1ccccc1 | 0.6% | ? | 3.6 | 4.8 | ?
CC(C)NC(=O)CCS(=O)(=O)c1cccc2nonc12 | -0.2% | . | 36.7 | -0.7 | .
Cc1ccc(NC(=O)c2ccc(NCCCN3CCC(C)CC3)c([N+](=O)[O-])c2)cc1F | 5.5% | -23.4% | -13.4 | 3.2 | 1.17µM*
SMILES | LmPK inh | Pf growth 96h | Shiga toxin inh | CHX counter | Pf growth 48h
Cn1ncc2c(N3CCN(c4ccc(Cl)c(Cl)c4)CC3)ncnc21 | -2.3% | ? | -2.7 | -4.0 | 9.28µM*
COc1ccccc1C(CNC(=O)c1cccc(S(=O)(=O)NCc2ccccc2)c1)N(C)C (configuration not stated) | . | ? | . | . | 3.0%
COc1ccc2c(c1)oc(=O)c1cc(OC)ccc12 | -11.6% | 95.6% | 52.2* | 25.8* | 131.0%
O=C(Nc1ccc(Cl)cc1F)C1CC1 | -4.3% | -7.8% | 14.5 | -0.5 | 3.0%
CCN(CC)CCNC(=O)c1cn(CC)c2cc(N3CCN(C)CC3)c(F)cc2c1=O | -2.9% | -21.7% | -4.6 | 2.2 | ?
COc1ccc(NC(=O)CN(C)Cc2cccs2)cc1Cl | 6.2% | -28.3% | 21.5 | 11.5 | ?
Cc1ccc(/C=N/NC(=O)c2cccs2)cc1[N+](=O)[O-] | -1.7% | 137.9% | 78.4* | 39.4* | 72.3%
CC(C)C[C@]1(c2ccccc2)ON(c2ccccc2C(F)(F)F)C1=O | . | ? | . | . | 9.28µM*
Cc1cccc(Sc2c([N+](=O)[O-])ncn2C)n1 | -0.6% | ? | -13.2 | -4.0 | -13.2%
CNc1ncc(C(=O)c2ccc(F)cc2)s1 | -6.6% | 222.0% | 67.4* | 42.7* | 114.8%
O=C1[C@@H]2Cc3c([nH]c4ccccc34)C(c3ccc([N+](=O)[O-])cc3)N2C(=O)CN1C1CC1 (some centres not stated) | 1.3% | ? | 1.5 | -2.3 | 9.6%[0.00184 µM]
Cn1c(C(=O)NC2CCCCC2)cc2c(=O)n3ccccc3nc21 | -0.3% | 7.2% | 20.7 | 22.7* | 35.0%
CC12CCC(=O)N1C(C(=O)Nc1cc(S(=O)(=O)N3CCCCCC3)ccc1OCC(F)(F)F)CS2 (configuration not stated) | -0.9% | ? | -6.2 | -1.5 | ?
Cc1nc([N+](=O)[O-])cn1CC(=O)c1ccc(Br)cc1 | . | 84.8% | . | . | 4.0%
COc1ccc(C2NCc3ccc4c(c3-n3cccc32)OCO4)cc1O (configuration not stated) | 9.7% | . | -8.0 | -3.3 | 6.57µM*
COc1ccc(C2/C(=C(/O)c3ccccc3)C(=O)C(=O)N2c2ccccn2)c(OC)c1 (configuration not stated) | -1.3% | 34.5% | -2.3 | 18.5 | -1.2%
Cc1ccc(C(=O)C2=C(O)C(=O)N(Cc3ccco3)C2c2ccc(N(C)C)cc2)o1 (configuration not stated) | -10.5% | 11.7µM* | -5.6 | 19.3 | ?
COc1ccc(Cn2c(=O)n(Cc3ccco3)c(=N)c3c4c(sc32)COC(C)(C)C4)cc1 | 1.0% | 13.1µM* | -10.2 | -2.8 | 5.86µM*
CC(=O)NC(=S)Nc1ccc(N2CCOCC2)c(S(=O)(=O)Nc2cc(Cl)ccc2Cl)c1 | 7.4% | -23.2% | 19.5 | 1.0 | -16.0%
COc1ccccc1CNC(=O)C1CCN(c2ncnc3c2nc2n3CCCCC2)CC1 | -1.6% | -13.6% | -3.2 | 6.2 | -9.2%
COc1ccccc1C1(CC(=O)O)CCOC(C(C)C)C1 (configuration not stated) | -4.5% | -5.0% | -9.7 | -1.8 | 2.9%
COc1ccc(N=Cc2c(O)n(-c3cccc(C)n3)c(=O)c3ccccc23)c(OC)c1 | 4.3% | 24.4% | 11.2 | -2.5 | 19.9%
O=C(c1cc(-c2ccccc2)nc2ccccc12)N1CCN(c2ccccc2O)CC1 | -3.6% | 9.28µM* | 46.5* | 15.3* | 14.7µM*
O=C(c1ccccc1)c1c[nH]c2ccccc12 | -0.7% | -30.0% | 63.6* | 34.7* | ?
CCNCC(=O)Nc1ccc(N2CCOCC2)cc1 | -3.3% | 20.1% | -9.8 | -3.3 | -3.9%
COc1ccccc1NS(=O)(=O)c1cc(NC(=O)c2[nH]c(C)c(C(C)=O)c2C)ccc1N1CCOCC1 | 4.3% | ? | -7.6 | -4.9 | 7.38µM*
O=C(N/N=C1\CCCc2ccccc21)c1cccc(Br)c1 | -3.7% | 6.7% | 58.6* | 38.2* | 66.2%

Source: PubChem BioAssay
